Data on 20 compounds can be found in the supplement of paper PMC6089552.

In the assay the test system is A673/TR/shEF. In words: cell viability (LOESS-normalised, relative to median of negative controls) (log2 ratio); higher = more viable cells (less compound effect), active = hit call of the paper (over 3 MAD below the median). The conditions noted are these: treatment time: 72 h. The procedure, abridged:
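For three days, A673/TR/shEF Ewing sarcoma cells in 384-well plates (1,500 per well) were treated with library compounds at two or more concentrations or with DMSO controls, after doxycycline had been added or withheld 24 h beforehand to induce EWS-FLI1 shRNA knockdown. Viability was read by CellTiter-Glo luminescence on an Envision reader. The data were LOESS-corrected per plate, divided by the median of negative controls and log2-transformed.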

[1] abbreviates: 0.103 µM, library screen: screen3, EWS-FLI1 expression: high (no doxycycline).
Where [2] appears, read: 0.103 µM, library screen: screen3, EWS-FLI1 expression: low (doxycycline-induced shRNA knockdown).
Setting [3] is: 0.25 µM, library screen: screen2, EWS-FLI1 expression: high (no doxycycline).
Setting [4] is: 0.25 µM, library screen: screen2, EWS-FLI1 expression: low (doxycycline-induced shRNA knockdown).
[5] abbreviates: 0.308 µM, library screen: screen3, EWS-FLI1 expression: high (no doxycycline).
The mark [6] stands for this setting: 0.308 µM, library screen: screen3, EWS-FLI1 expression: low (doxycycline-induced shRNA knockdown).
[7] abbreviates: 0.926 µM, library screen: screen3, EWS-FLI1 expression: high (no doxycycline).
Setting [8] is: 0.926 µM, library screen: screen3, EWS-FLI1 expression: low (doxycycline-induced shRNA knockdown).
The mark [9] stands for this setting: 2.5 µM, library screen: screen2, EWS-FLI1 expression: high (no doxycycline).
Where [10] appears, read: 2.5 µM, library screen: screen2, EWS-FLI1 expression: low (doxycycline-induced shRNA knockdown).
Setting [11] is: 2.8 µM, library screen: screen3, EWS-FLI1 expression: high (no doxycycline).
The mark [12] stands for this setting: 2.8 µM, library screen: screen3, EWS-FLI1 expression: low (doxycycline-induced shRNA knockdown).
The mark [13] stands for this setting: 8.3 µM, library screen: screen3, EWS-FLI1 expression: high (no doxycycline).
Setting [14] is: 8.3 µM, library screen: screen3, EWS-FLI1 expression: low (doxycycline-induced shRNA knockdown).
Where [15] appears, read: 25 µM, library screen: screen3, EWS-FLI1 expression: high (no doxycycline).
Where [16] appears, read: 25 µM, library screen: screen3, EWS-FLI1 expression: low (doxycycline-induced shRNA knockdown).
Where [17] appears, read: 0.25 µM, library screen: screen1, EWS-FLI1 expression: high (no doxycycline).
Where [18] appears, read: 0.25 µM, library screen: screen1, EWS-FLI1 expression: low (doxycycline-induced shRNA knockdown).
The mark [19] stands for this setting: 2.5 µM, library screen: screen1, EWS-FLI1 expression: high (no doxycycline).
The mark [20] stands for this setting: 2.5 µM, library screen: screen1, EWS-FLI1 expression: low (doxycycline-induced shRNA knockdown).

In all, about 3,200 compounds went through this assay and about 300 (9.4%) showed activity. Only a selection was taken, and actives are over-represented in it overall. A number with no mark means an inactive call.

Regarding `CN(Cc1cnc2nc(N)nc(N)c2n1)c1ccc(C(=O)N[C@@H](CCC(=O)O)C(=O)O)cc1`, the “cell viability (log2)” value by setting is: (0.025 µM, library screen: screen2, EWS-FLI1 expression: high (no doxycycline)) 0.0134; (0.025 µM, library screen: screen2, EWS-FLI1 expression: low (doxycycline-induced shRNA knockdown)) 0.0597; under setting [1], -0.0597; under setting [2], 0.0506; under setting [3], -0.406 (active); under setting [4], 0.0894. For the same compound, the “cell viability (log2)” value runs as follows: under setting [5], -0.512 (active); under setting [6], 0.0568; under setting [7], -0.53 (active); under setting [8], 0.0108; under setting [9], -0.754 (active); under setting [10], 0.0271. Also, the “cell viability (log2)” value under setting [11] is -0.711 (active); the “cell viability (log2)” value under setting [12] was 0.0377; the “cell viability (log2)” value under setting [13] was -0.751 (active); the “cell viability (log2)” value under setting [14] was 0.0521; the “cell viability (log2)” value (25 µM, library screen: screen2, EWS-FLI1 expression: high (no doxycycline)) is -0.743 (active); the “cell viability (log2)” value (25 µM, library screen: screen2, EWS-FLI1 expression: low (doxycycline-induced shRNA knockdown)) is 0.0873. In addition, the “cell viability (log2)” value runs as follows: under setting [15], -0.797 (active); under setting [16], 0.0291.

In the case of `Nc1nc(=O)c2nc(CNc3ccc(C(=O)N[C@@H](CCC(=O)O)C(=O)O)cc3)cnc2[nH]1`, the “cell viability (log2)” value was 0.0181 under setting [17], 0.031 under setting [18], 0.0902 under setting [19] and 0.0775 under setting [20].

As for `O=C(O)CCC(NC(=O)c1ccccc1C(=O)O)C(=O)O` (centres undefined), the “cell viability (log2)” value by setting is: under setting [3], 0.0764; under setting [4], 0.0149; under setting [9], 0.157; under setting [10], 0.0718.

In the case of `Nc1nc(N)c2nc(CNc3ccc(C(=O)N[C@@H](CCC(=O)O)C(=O)O)cc3)cnc2n1`, the “cell viability (log2)” value was -1.62 (active) under setting [17]; -0.186 (active) under setting [18]; 0.137 under setting [3]; 0.126 under setting [4]; 0.122 under setting [19]; 0.141 under setting [20]. Further, the “cell viability (log2)” value by setting is: under setting [9], 0.123; under setting [10], 0.134.

Take `CCCCCN(CCCCC)C(=O)C(CCC(=O)O)NC(=O)c1ccc(Cl)c(Cl)c1` (centres undefined): the “cell viability (log2)” value was 0.131 under setting [3], 0.0648 under setting [4], 0.114 under setting [9] and 0.0564 under setting [10].

Take `CC(=O)O[C@H]1CC2(C)[C@@H](C[C@@H](O)[C@H]3[C@@]4(C)CC[C@@H](O)[C@@H](C)[C@@H]4CC[C@@]32C)/C1=C(/CCC=C(C)C)C(=O)O` (some centres undefined): the “cell viability (log2)” value is 0.0714 under setting [3], 0.0604 under setting [4], 0.159 under setting [9] and 0.0152 under setting [10].

`CC1CCC2(CO)CCC3(C)C(=CCC4C5(C)CCC(O)C(C)(C)C5CCC43C)C2C1C` (centres undefined): the “cell viability (log2)” value by setting is: under setting [17], 0.00774; under setting [18], -0.0265; under setting [19], 0.0749; under setting [20], 0.092.

Consider `Cn1cnc2c(F)c(Nc3ccc(Br)cc3Cl)c(C(=O)NOCCO)cc21`, for which the “cell viability (log2)” value is, setting by setting: under setting [1], -0.0515; under setting [2], 0.111; under setting [5], -0.109; under setting [6], 0.0965; under setting [7], -0.189 (active); under setting [8], 0.113. For the same compound, the “cell viability (log2)” value is, setting by setting: under setting [11], -0.222 (active); under setting [12], 0.014; under setting [13], -0.293 (active); under setting [14], 0.0549; under setting [15], -0.303 (active); under setting [16], -0.089.

`Cc1ccccc1CN1CCN(Cc2ccco2)CC1`: the “cell viability (log2)” value under setting [17] is 0.12, the “cell viability (log2)” value under setting [18] is 0.0129, the “cell viability (log2)” value under setting [19] was 0.0799 and the “cell viability (log2)” value under setting [20] is -0.0931.

Turning to `Cc1ccc(CN2CCN(Cc3c[nH]c4ccccc34)CC2)cc1`, the “cell viability (log2)” value by setting is: under setting [17], 0.0521; under setting [18], 0.0225; under setting [19], 0.104; under setting [20], 0.0231.

For `CC(=O)c1cc2c(cc1O)OC(C)(C)C=C2`, the “cell viability (log2)” value by setting is: under setting [17], 0.16; under setting [18], -0.0151; under setting [19], 0.126; under setting [20], 0.0912.

Consider `CC(C(=O)O)N1C(=O)C(=Cc2ccccn2)SC1=S` (centres undefined), for which the “cell viability (log2)” value by setting is: under setting [17], -2.05 (active); under setting [18], -1.9 (active); under setting [19], 0.144; under setting [20], 0.106.

Take `CC(C)N1C(=O)C(=Cc2ccccc2F)SC1=S`: the “cell viability (log2)” value is 0.0965 under setting [17], 0.0324 under setting [18], 0.0812 under setting [19] and -0.039 under setting [20].

Turning to `CC(C(=O)O)N1C(=O)C(=Cc2cccnc2)SC1=S` (centres undefined), the “cell viability (log2)” value by setting is: under setting [17], -0.0281; under setting [18], 0.0107; under setting [19], 0.0923; under setting [20], -0.0695.

Take `C=CC1=C(C)/C(=C/c2[nH]c(Cc3[nH]c(/C=C4\NC(=O)C(C)=C4C=C)c(C)c3CCC(=O)O)c(CCC(=O)O)c2C)NC1=O`: the “cell viability (log2)” value under setting [17] is 0.0132, the “cell viability (log2)” value under setting [18] was 0.0277, the “cell viability (log2)” value under setting [19] was 0.0983 and the “cell viability (log2)” value under setting [20] is 0.128.

Consider `S=c1[nH]nc(COc2ccc(Cl)cc2Cl)n1-c1ccccc1`, for which the “cell viability (log2)” value by setting is: under setting [17], 0.00963; under setting [18], 0.148; under setting [19], 0.0937; under setting [20], 0.0872.

Turning to `C[C@@H]1CC[C@@]2(OC1)O[C@H]1C[C@H]3[C@@H]4CC[C@H]5C[C@@H](O)CC[C@]5(C)[C@H]4CC(=O)[C@]3(C)[C@H]1[C@@H]2C`, the “cell viability (log2)” value under setting [17] was 0.102, the “cell viability (log2)” value under setting [18] was -0.00894, the “cell viability (log2)” value under setting [19] was 0.127 and the “cell viability (log2)” value under setting [20] is 0.0766.

For `Nc1ncnc2nc[nH]c12`, the “cell viability (log2)” value is -0.0276 under setting [1]; 0.0358 under setting [2]; -0.00904 under setting [17]; 0.112 under setting [18]; 0.0266 under setting [5]; 0.0376 under setting [6]. The “cell viability (log2)” value runs as follows: under setting [7], 0.0356; under setting [8], 0.0359; under setting [19], 0.0839; under setting [20], 0.087; under setting [11], -0.0229; under setting [12], 0.045. The “cell viability (log2)” value was -0.016 under setting [13], 0.0209 under setting [14], 0.0262 under setting [15] and 0.0745 under setting [16].

With `Nc1ncc2[nH]cnc2n1`, the “cell viability (log2)” value by setting is: (0.025 µM, library screen: screen1, EWS-FLI1 expression: high (no doxycycline)) 0.156; (0.025 µM, library screen: screen1, EWS-FLI1 expression: low (doxycycline-induced shRNA knockdown)) 0.0178; under setting [17], 0.22; under setting [18], 0.0137; under setting [19], -0.0954 (active); under setting [20], 0.025. For the same compound, the “cell viability (log2)” value is -0.0198 (25 µM, library screen: screen1, EWS-FLI1 expression: high (no doxycycline)) and 0.0477 (25 µM, library screen: screen1, EWS-FLI1 expression: low (doxycycline-induced shRNA knockdown)).

Regarding `Nc1nc(OCc2ccccc2)c2[nH]cnc2n1`, the “cell viability (log2)” value was 0.21 under setting [3], 0.111 under setting [4], 0.106 under setting [9] and 0.0266 under setting [10].
